PubChem BioAssay (NCATS)
Records with an inconclusive call do not appear. Activity calls are given as the source filed them. The call rests on the fitted dose curve; in most records, active means well fitted curve in the direction sought with a large enough effect; inconclusive means small, poorly fitted or top-dose-only effect, or another doubt; inactive means no such curve, though single readings can be large; an effect the other way counts as inactive or inconclusive.

What was measured:
NIH3T3 = experiment: qHTS assay to identify novel small-molecules to repurpose for Merkel cell carcinoma treatment (AID 1296009); settings: MCC and control cell lines, CellTiter-Glo viability, 72 h; at 44.8 µM (top of the series) unless noted; further: nearly all actives have a fitted effect of over 60% in size
Outline: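 qHTS format: cells treated with library compounds in DMSO across 8 (NPC) or 11 (MIPE) concentrations. Readout after 72 hr at 37 degree celsius was CellTiter-Glo luminescence.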

C33A = experiment: Primary qHTS to identify gynecologic anti-cancer compounds using libraries of approved drugs and bioactive compounds (AID 1345084); settings: Gynecologic cancer cell panel viability, ATPlite luminescence, 48 h; series mostly up to 57.5 µM; further: on the % scale 0 is the no-effect control and ±100 the full control effect; nearly all actives have a fitted effect of over 55% in size
Outline: (§1)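 Cell viability after 48 h drug treatment, ATPlite luminescence readout; five doses.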

CAOV3 = experiment: as above; settings: Gynecologic cancer cell panel viability, ATPlite luminescence, 48 h; series mostly up to 57.5 µM
Outline: as §1

CASKI = experiment: as above; settings: Gynecologic cancer cell panel viability, ATPlite luminescence, 48 h; series mostly up to 57.5 µM
Outline: as §1

Es-2 = experiment: as above; settings: Gynecologic cancer cell panel viability, ATPlite luminescence, 48 h; series mostly up to 57.5 µM
Outline: as §1

HeLa = experiment: as above; settings: Gynecologic cancer cell panel viability, ATPlite luminescence, 48 h; series mostly up to 57.5 µM
Outline: as §1

Hek293T = experiment: as above; settings: Gynecologic cancer cell panel viability, ATPlite luminescence, 48 h, control line for the selectivity index; series mostly up to 57.5 µM
Outline: as §1

JEG-3 = experiment: as above; settings: Gynecologic cancer cell panel viability, ATPlite luminescence, 48 h; series mostly up to 57.5 µM
Outline: as §1

OV90 = experiment: as above; settings: Gynecologic cancer cell panel viability, ATPlite luminescence, 48 h; series mostly up to 57.5 µM
Outline: as §1

PA-1 = experiment: as above; settings: Gynecologic cancer cell panel viability, ATPlite luminescence, 48 h; series mostly up to 57.5 µM
Outline: as §1

SKOV3 = experiment: as above; settings: Gynecologic cancer cell panel viability, ATPlite luminescence, 48 h; series mostly up to 57.5 µM
Outline: as §1

Tov-21-G = experiment: as above; settings: Gynecologic cancer cell panel viability, ATPlite luminescence, 48 h; series mostly up to 57.5 µM
Outline: as §1

Tov112D = experiment: as above; settings: Gynecologic cancer cell panel viability, ATPlite luminescence, 48 h; series mostly up to 57.5 µM
Outline: as §1

COc1ccc2c(c1O)OC[C@H]1c3ccc(O)cc3O[C@@H]21
inactive: outcome (NIH3T3) | Potency (C33A) | Potency (CAOV3) | Potency (CASKI) | Potency (Es-2) | Potency (HeLa) | Potency (Hek293T) | Potency (JEG-3) | Potency (OV90) | Potency (PA-1) | Potency (SKOV3) | Potency (Tov-21-G) | Potency (Tov112D)

CC1=CC(=O)CC(C)(CO[C@@H]2O[C@H](CO)[C@@H](O)[C@H](O)[C@H]2O)C1(O)/C=C/C(C)=C/C(=O)O (stereo partly specified)
inactive: outcome (NIH3T3) inactive [at 17.4 µM] | Potency (C33A) | Potency (CAOV3) | Potency (CASKI) | Potency (Es-2) | Potency (HeLa) | Potency (Hek293T) | Potency (JEG-3) | Potency (OV90) | Potency (PA-1) | Potency (SKOV3) | Potency (Tov-21-G) | Potency (Tov112D)

C=CC1C(O[C@@H]2O[C@H](CO)[C@@H](O)[C@H](O)[C@H]2O)OC=C(C(=O)OC)C1Cc1nccc2c1[nH]c1ccccc12 (stereo partly specified)
inactive: outcome (NIH3T3) inactive [at 17.4 µM] | Potency (C33A) | Potency (CAOV3) | Potency (CASKI) | Potency (Es-2) | Potency (HeLa) | Potency (Hek293T) | Potency (JEG-3) | Potency (OV90) | Potency (PA-1) | Potency (SKOV3) | Potency (Tov-21-G) | Potency (Tov112D)

CCC(C)(O)C(O)C(=O)OCc1ccc(O[C@@H]2O[C@H](CO)[C@@H](O)[C@H](O)[C@H]2O)c(OC)c1 (stereo partly specified)
inactive: outcome (NIH3T3) inactive [at 17.4 µM] | Potency (C33A) | Potency (CAOV3) | Potency (CASKI) | Potency (Es-2) | Potency (HeLa) | Potency (Hek293T) | Potency (JEG-3) | Potency (OV90) | Potency (PA-1) | Potency (SKOV3) | Potency (Tov-21-G) | Potency (Tov112D)

CN(C)c1cccc(-c2c3c(=O)n(-c4ccccc4Cl)[nH]c3cc(=O)n2C)c1
inactive: outcome (NIH3T3) | Potency (C33A) | Potency (CAOV3) | Potency (CASKI) | Potency (Es-2) | Potency (HeLa) | Potency (Hek293T) | Potency (JEG-3) | Potency (OV90) | Potency (PA-1) | Potency (SKOV3) | Potency (Tov-21-G) | Potency (Tov112D)

OC1COC(OCC2OC(OCCc3ccccc3)C(O)C(O)C2O)C(O)C1O (stereo unspecified)
inactive: outcome (NIH3T3) inactive [at 17.4 µM] | Potency (C33A) | Potency (CAOV3) | Potency (CASKI) | Potency (Es-2) | Potency (HeLa) | Potency (Hek293T) | Potency (JEG-3) | Potency (OV90) | Potency (PA-1) | Potency (SKOV3) | Potency (Tov-21-G) | Potency (Tov112D)

N#CC1C(=O)Nc2scc(-c3ccc(-c4ccccc4O)cc3)c2C1=O (stereo unspecified)
inactive: outcome (NIH3T3) | Potency (C33A) | Potency (CAOV3) | Potency (CASKI) | Potency (Es-2) | Potency (HeLa) | Potency (Hek293T) | Potency (JEG-3) | Potency (OV90) | Potency (PA-1) | Potency (SKOV3) | Potency (Tov-21-G) | Potency (Tov112D)

COC1C2=C(COC2=O)C2(C)CCCC(C)(CO)C2C1OC(=O)c1ccccc1 (stereo unspecified)
inactive: outcome (NIH3T3) inactive [at 17.4 µM] | Potency (C33A) | Potency (CAOV3) | Potency (CASKI) | Potency (Es-2) | Potency (HeLa) | Potency (Hek293T) | Potency (JEG-3) | Potency (OV90) | Potency (PA-1) | Potency (SKOV3) | Potency (Tov-21-G) | Potency (Tov112D)

COc1cc(/C=C/c2cc(O)cc(O[C@@H]3O[C@H](CO)[C@@H](O)[C@H](O)[C@H]3O)c2)ccc1O
inactive: outcome (NIH3T3) inactive [at 17.4 µM] | Potency (C33A) | Potency (CAOV3) | Potency (CASKI) | Potency (Es-2) | Potency (HeLa) | Potency (Hek293T) | Potency (JEG-3) | Potency (OV90) | Potency (PA-1) | Potency (SKOV3) | Potency (Tov-21-G) | Potency (Tov112D)

CC(C)NC[C@H](O)COc1ccc(CCOCC2CC2)cc1
inactive: outcome (NIH3T3) | Potency (C33A) | Potency (CAOV3) | Potency (CASKI) | Potency (Es-2) | Potency (HeLa) | Potency (Hek293T) | Potency (JEG-3) | Potency (OV90) | Potency (PA-1) | Potency (SKOV3) | Potency (Tov-21-G) | Potency (Tov112D)

C=C(C)[C@@H]1CC[C@](C)(O)[C@@H](OC(=O)c2ccccc2)C1
inactive: outcome (NIH3T3) | Potency (C33A) | Potency (CAOV3) | Potency (CASKI) | Potency (Es-2) | Potency (HeLa) | Potency (Hek293T) | Potency (JEG-3) | Potency (OV90) | Potency (PA-1) | Potency (SKOV3) | Potency (Tov-21-G) | Potency (Tov112D)

COc1ccc2c(c1)O[C@H](O[C@@H]1O[C@H](CO)[C@@H](O)[C@H](O)[C@H]1O)C(=O)N2
inactive: outcome (NIH3T3) | Potency (C33A) | Potency (CAOV3) | Potency (CASKI) | Potency (Es-2) | Potency (HeLa) | Potency (Hek293T) | Potency (JEG-3) | Potency (OV90) | Potency (PA-1) | Potency (SKOV3) | Potency (Tov-21-G) | Potency (Tov112D)

C=CC(C)(O)CC/C=C(/C)C(=O)OC1C(OC2OCC(OC3OC(CO)C(O)C(O)C3O)C(OC3OCC(O)C(OC4OC(C)C(O)C(O)C4O)C3O)C2O)COC(OC(=O)C23CCC(C)(C)CC2C2=CCC4C5(C)CCC(OC6OC(CO)C(OC7OC(CO)C(O)C(OC8OCC(O)C(O)C8O)C7O)C(O)C6O)C(C)(C)C5CCC4(C)C2(C)CC3O)C1O (stereo unspecified)
inactive: outcome (NIH3T3) inactive [at 4.96 µM] | activity change, negative = cytotoxicity (C33A) 1.13% [at 6.55 µM] | activity change, negative = cytotoxicity (CAOV3) 6.96% [at 6.55 µM] | activity change, negative = cytotoxicity (CASKI) 8.91% [at 6.55 µM] | activity change, negative = cytotoxicity (Es-2) -0.338% [at 6.55 µM] | activity change, negative = cytotoxicity (HeLa) 1.37% [at 6.55 µM] | activity change, negative = cytotoxicity (Hek293T) -23.4% [at 6.55 µM] | activity change, negative = cytotoxicity (JEG-3) -0.642% [at 6.55 µM] | activity change, negative = cytotoxicity (OV90) -1.5% [at 6.55 µM] | activity change, negative = cytotoxicity (PA-1) 6.35% [at 6.55 µM] | activity change, negative = cytotoxicity (SKOV3) 24.3% [at 6.55 µM] | activity change, negative = cytotoxicity (Tov-21-G) 1.46% [at 6.55 µM] | activity change, negative = cytotoxicity (Tov112D) 0.487% [at 6.55 µM]

CCCn1cnc2c(NCc3ccccc3)nc(N[C@H](CC)CO)nc21
inactive: outcome (NIH3T3) | Potency (C33A) | Potency (CAOV3) | Potency (CASKI) | Potency (Es-2) | Potency (HeLa) | Potency (Hek293T) | Potency (JEG-3) | Potency (OV90) | Potency (PA-1) | Potency (SKOV3) | Potency (Tov-21-G) | Potency (Tov112D)

Cc1ncc([N+](=O)[O-])n1CC(O)CN1CCOCC1 (stereo unspecified)
inactive: outcome (NIH3T3) | Potency (C33A) | Potency (CAOV3) | Potency (CASKI) | Potency (Es-2) | Potency (HeLa) | Potency (Hek293T) | Potency (JEG-3) | Potency (OV90) | Potency (PA-1) | Potency (SKOV3) | Potency (Tov-21-G) | Potency (Tov112D)

CC(=O)O[C@@H]1[C@H](O[C@@H]2O[C@H](CO)[C@@H](O)[C@H](O)[C@H]2O)[C@@H](O[C@@H]2O[C@@H](C)[C@H](O)[C@@H](O[C@@H]3O[C@H](CO)[C@@H](O)[C@H](O)[C@H]3O)[C@H]2O)[C@H](OC(=O)C23CCC4(C)C(=CCC5C6(C)CC(O)C(O[C@@H]7O[C@H](C(=O)O)[C@@H](O)[C@H](O)[C@H]7O)C(C)(C(=O)O)C6CCC54C)C2CC(C)(C)CC3O)O[C@@H]1C (stereo partly specified)
inactive: outcome (NIH3T3) inactive [at 9.27 µM] | activity change, negative = cytotoxicity (C33A) 3.56% [at 6.55 µM] | activity change, negative = cytotoxicity (CAOV3) 14.4% [at 6.55 µM] | activity change, negative = cytotoxicity (CASKI) 24.3% [at 6.55 µM] | activity change, negative = cytotoxicity (Es-2) 1.96% [at 6.55 µM] | activity change, negative = cytotoxicity (HeLa) -1.78% [at 6.55 µM] | activity change, negative = cytotoxicity (Hek293T) 14.8% [at 6.55 µM] | activity change, negative = cytotoxicity (JEG-3) 1.97% [at 6.55 µM] | activity change, negative = cytotoxicity (OV90) 8.45% [at 6.55 µM] | activity change, negative = cytotoxicity (PA-1) 25.5% [at 6.55 µM] | activity change, negative = cytotoxicity (SKOV3) 2.37% [at 6.55 µM] | activity change, negative = cytotoxicity (Tov-21-G) 4.93% [at 6.55 µM] | activity change, negative = cytotoxicity (Tov112D) 4.44% [at 6.55 µM]

CC(C)(OC1OC(CO)C(O)C(O)C1O)C1CCC(O)(CO)C2CC(O)C(C)(O)C2C1 (stereo unspecified)
inactive: outcome (NIH3T3) inactive [at 17.4 µM] | Potency (C33A) | Potency (CAOV3) | Potency (CASKI) | Potency (Es-2) | Potency (HeLa) | Potency (Hek293T) | Potency (JEG-3) | Potency (OV90) | Potency (PA-1) | Potency (SKOV3) | Potency (Tov-21-G) | Potency (Tov112D)
